In PubChem BioAssay AID2639 (National Center for Advancing Translational Sciences (NCATS), 2010):
Calls of active or inactive are those of the source. Calls come from the whole dose curve.

Assay: Platelet Aggregation Secondary Assay for Inhibitors of Platelet Integrin alphallb-beta3
Settings: platelet-rich plasma, ADP-induced aggregation, absorbance 563 nm
From the text: NIH Molecular Libraries Probe Production Network [MLPCN] NIH Chemical Genomics Center [NCGC] MLPCN Grant: 1 R03 MH083257-01 Assay Provider: Barry Coller, Rockefeller University NCGC Assay Overview: The alphaIIbbeta3 receptor plays a vital role in hemostasis and thrombosis, where receptor deficiency causes the hemorrhagic disorder, Glanzmann thrombasthenia, and uncontrolled receptor activation causes thrombosis and blood vessel occlusion. Small molecule inhibitors of alphaIIbbeta3, tirofiban and eptifibatide, have undesirable side effects thought to arise from conformational changes in alphaIIbbeta3. These changes transiently activate the receptor to cause spontaneous platelet aggregation and thrombus formation. […] This secondary assay measures platelet aggregation (Blue et al., 2008). Platelets are induced to aggregate and aggregation is tracked by the change in absorbance over time. Inhibitors of alphaIIbbeta3 block platelet aggregation and decrease the rate of change in absorbance.
NCGC Assay Protocol Summary: Untreated 96-well polystyrene plates (Nunc, Rochester, NY) were blocked for at least 1 hour with HBMT (138 mM NaCl, 12 mM NaHCO3, 10 mM HEPES, 2.7 mM KCl, 0.4 mM NaH2PO4, 0.1% glucose, 0.35% BSA, pH 7.4). Compounds (33 uL in HBMT) and citrated platelet-rich plasma (67 uL) were added to the wells. After plates equilibrated at 37 C in the plate reader (SpectraMax; Molecular Devices, Sunnyvale, CA) for 10 minutes, aggregation was initiated by adding ADP (5 uM final concentration; Chrono-Log Corp, Havertown, PA). Absorbance (Abs) was measured at 563 nm every 10 seconds with 3 seconds of shaking between determinations for 8 minutes. Reference Blue R, Murcia M, Karan C, Jirouskova M, and Coller BS. Application of high-throughput screening to identify a novel alphaIIb-specific small- molecule inhibitor of alphaIIbbeta3-mediated platelet interaction with fibrinogen. Blood. 2008, 111(3):1248-56
With `O=c1cc(N2CCNCC2)nc2sc(Cc3ccccc3)nn12` the Potency was 13.9 µM (active).
In the case of `NCCC(=O)Nc1cccc(-c2nn3c(=O)cc(N4CCNCC4)nc3s2)c1`, the Potency is reported as 1.6 µM (active).
With `Nc1ncc(-c2cccc(-c3nn4c(=O)cc(N5CCNCC5)nc4s3)c2)cn1` the Potency was 10.1 µM (active).
In the case of `O=c1cc(N2CCNCC2)nc2sc(-c3cccc(-c4ccnc(F)c4)c3)nn12`, the Potency is reported as 8.4 µM (active).
With `O=C(O)c1cc(-c2cccc(-c3nn4c(=O)cc(N5CCNCC5)nc4s3)c2)cs1` the outcome was “inactive”.
For `CCc1nn2c(=O)cc(-c3ccncc3)nc2s1`, the outcome was “inactive”.
For `O=C(O)CNc1cccc(-c2nn3c(=O)cc(N4CCNCC4)nc3s2)c1`, the Potency was 12.7 µM (active).
In the case of `C[C@@H](N)C(=O)Nc1cccc(-c2nn3c(=O)cc(N4CCNCC4)nc3s2)c1`, the Potency is reported as 5.9 µM (active).
For `O=C(Nc1cccc(-c2nn3c(=O)cc(N4CCNCC4)nc3s2)c1)C1CCNCC1`, the Potency was 8.6 µM (active).
In the case of `C[C@H](N)C(=O)Nc1cccc(-c2nn3c(=O)cc(N4CCNCC4)nc3s2)c1`, the Potency is reported as 0.916 µM (active).
In the case of `CC(C)(C)c1nn2c(=O)cc(N3CCNCC3)nc2s1`, the outcome is reported as “inactive”.
In the case of `O=c1cc(N2CCNCC2)nc2sc(-c3cccc(-c4ccncc4)c3)nn12`, the Potency is reported as 8 µM (active).
In the case of `NCC(=O)Nc1cccc(-c2nn3c(=O)cc(N4CCNCC4)nc3s2)c1`, the Potency is reported as 0.163 µM (active).
With `NC(=O)c1ccc(-c2cccc(-c3nn4c(=O)cc(N5CCNCC5)nc4s3)c2)cc1` the Potency was 1.6 µM (active).
For `COCc1nn2c(=O)cc(N3CCNCC3)nc2s1`, the outcome was “inactive”.
With `CCc1nn2c(=O)cc(N3C(C)CNCC3C)nc2s1` (stereo unspecified) the outcome was “inactive”.
For `O=C(O)c1ccc(-c2cccc(-c3nn4c(=O)cc(N5CCNCC5)nc4s3)c2)cc1`, the Potency was 11.4 µM (active).
With `O=C(O)c1cccc(-c2cccc(-c3nn4c(=O)cc(N5CCNCC5)nc4s3)c2)c1` the outcome was “inactive”.
In the case of `CNCC(=O)Nc1cccc(-c2nn3c(=O)cc(N4CCNCC4)nc3s2)c1`, the outcome is reported as “inactive”.
For `O=C(Nc1cccc(-c2nn3c(=O)cc(N4CCNCC4)nc3s2)c1)c1ccncc1`, the Potency was 1.5 µM (active).
In the case of `Cc1noc(C)c1-c1cccc(-c2nn3c(=O)cc(N4CCNCC4)nc3s2)c1`, the outcome is reported as “inactive”.
For `CCc1nn2c(=O)cc(NC3CNC3)nc2s1`, the outcome was “inactive”.
In the case of `O=c1cc(N2CCNCC2)nc2sc(-c3ccncc3)nn12`, the Potency is reported as 3.1 µM (active).
For `O=C(Nc1cccc(-c2nn3c(=O)cc(N4CCNCC4)nc3s2)c1)c1ccon1`, the outcome was “inactive”.
For `Nc1ccc(-c2cccc(-c3nn4c(=O)cc(N5CCNCC5)nc4s3)c2)cc1`, the Potency was 1.9 µM (active).
For `O=C(O)c1ccc(-c2nn3c(=O)cc(N4CCNCC4)nc3s2)cc1`, the Potency was 5.4 µM (active).
